In the library only some 9% were active in any assay of this set; here they are far more common.
IMPase Li inh – cell-permeable IMPase inhibitors with lithium potentiation; CHO-M1 cells, IP1 TR-FRET (IP-One), carbachol + lithium; Potency, µM (titrated, usually from 59.4 µM), for inactives: at the highest dose activity, negative = IMPase inhibition, most hits filed as inhibitors; actives 0.35% (n = 210,000); active = well fitted curve in the direction sought with a large enough effect; inconclusive = small, poorly fitted or top-dose-only effect, or another doubt; inactive = no such curve, though single readings can be large; an effect the other way counts as inactive or inconclusive;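 note: IP1 builds up when IMPase is blocked and the TR-FRET signal falls; plate controls were basal vehicle for no effect and high inhibitor control for full effect; nearly all actives have a fitted effect of over 50% in size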
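Test compounds were applied to CHO-M1 cells previously cultured for 16–30 h at 2000 per well. A small lithium amount accompanied them; after 30 min at 37C, IP1 was quantified by TR-FRET.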
KinaseGlo FLuc – Kinase-Glo luciferase inhibition (counter-screen); Kinase-Glo luciferase, ATP luminescence, 8 min; Potency, µM (top dose mostly 38.3 µM), without a hit: at the top dose activity change, negative = inhibition, most hits filed as inhibitors; actives 0.28% (n = 200,000); active = well fitted curve in the direction sought with a large enough effect; inconclusive = small, poorly fitted or top-dose-only effect, or another doubt; inactive = no such curve, though single readings can be large; an effect the other way counts as inactive or inconclusive; note: nearly all actives have a fitted effect of over 60% in size
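Light output from Kinase-Glo luciferase with luciferin and 10 uM ATP in 50 mM imidazole pH 7.2, KCl, MgCl2, Tween 20, BSA; compound pin-delivered, 8-min ambient incubation, then luminescence read.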
Lamin A splicing – LMNA splicing modulation | AID 1487 | actives 0.01% (n = 200,000) | Potency, µM (top dose mostly 46.1 µM), inactives show top-dose ratio change, negative = inhibition, most hits filed as inhibitors | HeLa LMNA splicing GFP/RFP minigene ratio, 48 h; active = well fitted inhibition curve with a large enough effect in the signal ratio, with a control signal flat, not every such curve was filed as active; inconclusive = small, poorly fitted or top-dose-only effect, or effect the other way, or a change in a side signal; the % refers to the signal ratio
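Read-out is the ratio of GFP to DsRed2 object intensity, acquired by 488 nm laser-scanning cytometry on HeLa lamin A-EGFP minigene reporter cells. Compound incubation 48 hrs at 37 °C in Opti-MEM with 2% FBS; DMSO 0.5% final.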
ALDH1A1 block – inhibitors of human aldehyde dehydrogenase 1A1. P00352. Purified ALDH1A1, NADH fluorescence, propionaldehyde substrate. Potency, µM (top dose mostly 75.3 µM), without a hit: top-dose activity, negative = inhibition, actives largely listed as inhibitors. actives 7.3% (n = 220,000). AID 1030;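 note: plate controls were no enzyme wells and a reference inhibitor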
Target sequence (P00352 whole entry, looked up): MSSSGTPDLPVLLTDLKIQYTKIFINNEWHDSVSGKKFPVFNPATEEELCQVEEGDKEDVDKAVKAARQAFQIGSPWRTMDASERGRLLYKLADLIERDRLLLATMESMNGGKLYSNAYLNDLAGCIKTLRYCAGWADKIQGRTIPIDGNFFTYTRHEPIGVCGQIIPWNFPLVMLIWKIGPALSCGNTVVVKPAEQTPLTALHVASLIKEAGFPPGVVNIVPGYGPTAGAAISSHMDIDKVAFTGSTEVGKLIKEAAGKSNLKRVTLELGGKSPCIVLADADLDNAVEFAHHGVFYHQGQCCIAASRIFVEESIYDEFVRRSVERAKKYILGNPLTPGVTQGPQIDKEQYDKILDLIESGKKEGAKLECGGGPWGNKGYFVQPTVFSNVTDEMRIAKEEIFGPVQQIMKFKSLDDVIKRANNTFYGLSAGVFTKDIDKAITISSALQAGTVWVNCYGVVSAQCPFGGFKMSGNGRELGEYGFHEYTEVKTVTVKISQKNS
HPGD inh – blocks human HPGD enzyme activity; P15428; purified HPGD, NADH fluorescence kinetic, PGE2 substrate; Potency, µM, inactives show at the top dose activity change, negative = inhibition, hits mostly inhibitors; actives 4.3% (n = 150,000); AID 894
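20 nM HPGD preincubated 15 min at room temperature with compound in 50 mM Tris-HCl pH 8, 0.01% Tween 20. Started with 1 mM NAD+ and 30 uM prostaglandin E2; NADH fluorescence (360/450 nm) read 5 times over 30-s intervals, last minus first.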
* hit, by the source's call; u = inconclusive; x = no result shown; [ ] = remark or other dose. Unless noted, calls come from the whole dose curve; as a rule, active = well fitted inhibition curve with a large enough effect (not every such curve was filed as active); inconclusive = small, poorly fitted or top-dose-only effect, or another doubt; inactive = no such curve, though single readings can be large or run the other way. Unless noted, % is set by controls: 0 for no effect and ±100 for the full control effect; potency is the fitted concentration of half-maximal effect.

SMILES	IMPase Li inh	KinaseGlo FLuc	Lamin A splicing	ALDH1A1 block	HPGD inh
COc1ccc(N=C2SC(CC(=O)Nc3ccccc3)C(=O)N2Cc2ccccn2)cc1 (stereo not drawn)	6%	0%	u	2.2µM*	x
O=C(Nc1ccccn1)c1onc2c1CCCC2	-1%	13µM*	-8%	-12%	-1%
CC1=C(C)C(=O)C(CCCCC#CCCCC#CCO)=C(C)C1=O	9%	-2%	u	14µM*	u
CCOC(=O)c1nn(-c2ccccc2)c(=O)c2c(N)scc12	0%[38.3 µM]	-1%	-4%	u	-20%
c1ccc(COc2ccc(-c3csnn3)cc2)cc1	-13%[38.3 µM]	-7%	9%	10%	-3%
O=C(CSC1=NCCS1)Nc1ccc(S(=O)(=O)NC2CCCCC2)cc1	14%[38.3 µM]	-2%	-7%	u	16µM*
CCCN1C/C(=C/c2ccc3c(c2)OCO3)C(=O)/C(=C/c2ccc3c(c2)OCO3)C1	5%	3%	u	u	-10%
Cc1ccc(-n2c(N)c(C(N)=O)sc2=S)cc1	-17%[38.3 µM]	1%	5%	4.5µM*	7.9µM*
O=C(c1ccco1)N1N=C(c2cccs2)CC1c1ccc(F)cc1 (stereo not drawn)	30%[38.3 µM]	-2%	7%	20µM*	-23%
O=C(CCn1ccnc1)Nc1nc2ccccc2[nH]1	-4%	1%	-17%[46 µM]	2%	x
COC(=O)c1sccc1NC(=O)CC1C(=O)NCCN1C(=O)c1ccc(N(C)C)cc1 (stereo not drawn)	x	x	x	10µM*	x
O=C1CN(C(=O)/C=C/c2ccccc2F)c2ccccc2N1	3%	-2%	u	u	x
O=C(CSCc1ccccc1Cl)NCCSc1ccccn1	-12%	-2%	x	1%	x
Cc1cc(S(=O)(=O)Nc2nc(CN3CCOCC3)nc3sc4c(c23)CCCC4)ccc1F	-19%[38.3 µM]	-3%	-5%	14µM*	-8%
Brc1ccccc1-c1nnc2sc(Cc3ccccc3)nn12	34%[38.3 µM]	0%	-29%	-14%	16µM*
Cc1cccc(N2C(S)=C(C#N)C(=O)NC2c2ccco2)c1 (stereo not drawn)	u	0%	x	-7%	x
O=C(Nc1cccc(F)c1)N1CCCC2(CCN(C(=O)c3cc(C(F)(F)F)cc(C(F)(F)F)c3)CC2)C1	2%	-7%	x	2%	-7%
Cc1ccc2c(c1C)NC(C(=O)O)C1CC=CC21 (stereo not drawn)	-12%[38.3 µM]	-13%	u	13µM*	10µM*
Nc1nc(Nc2ccccc2)nc2ccccc12	-9%[38.3 µM]	11µM*	1%	14%	-10%
O=S(=O)(Nc1nc2c(s1)CCCC2)c1ccc(Br)cc1	30%	10%	u	13µM*	-15%
CCn1c(SCC(=O)Nc2sc3c(c2C(N)=O)CCC(C)C3)nnc1-c1ccco1 (stereo not drawn)	-11%[38.3 µM]	1%	-14%	22µM*	u
CCn1c(=O)cc(SCC(=O)NCc2ccc(C)o2)c2ccccc21	-3%[38.3 µM]	-2%	-14%	-8%	28µM*
CC1Cc2ccccc2N1C(=O)CSc1nnc(-c2ccc(S(=O)(=O)N3CCOCC3)cc2)n1C (stereo not drawn)	-1%	0%	0%	-4%	-8%
O=C1OCCC1Sc1nnc(-c2ccccc2)o1 (stereo not drawn)	0%[38.3 µM]	-5%	12%	7%	-7%
CCOC(=O)C1(CCOc2ccccc2)CCN(Cc2ccc(NC(C)=O)cc2)CC1	18%	-1%	-12%[46 µM]	9%	x
SMILES	IMPase Li inh	KinaseGlo FLuc	Lamin A splicing	ALDH1A1 block	HPGD inh
CCN1C(=O)c2cccc3c(NC(=O)c4ccc(S(=O)(=O)N(C)C)cc4)ccc1c23	51%[38.3 µM]	0%	u	2.8µM*	-11%
Cc1no[n+]([O-])c1COc1ccc(/C=C(\C#N)C(N)=O)cc1	11%	-2%	20%	10µM*	-18%
Cc1ccccc1CN1C(=O)c2ccccc2S(=O)c2ccc(C(=O)NCc3ccc(Cl)cc3)cc21 (stereo not drawn)	x	x	5%[46 µM]	x	x
O=C(N/N=C/c1ccc2c(c1)OCO2)c1ccccn1	-13%[38.3 µM]	10µM*	17%	4%	-21%
Cc1ccc(NC(=O)CSc2nc3ccccc3nc2Cc2ccccc2)c(Cl)c1	x	x	0%[46 µM]	x	x
CC(=O)c1sc(NC(=O)c2c(F)cccc2F)nc1C	8%[38.3 µM]	-2%	6%	-20%	-11%
CCn1c(C)nc2cc(C(=O)NNC(=S)Nc3ccc(OC)cc3)ccc21	17%	0%	u	-5%	x
COc1ccc2sc(N3C(=O)C4CC=C(C)CC4C3=O)nc2c1 (stereo not drawn)	-9%[38.3 µM]	2%	-9%	13µM*	-13%
C=CCn1c(=O)c(C(=O)Nc2ccccc2S(N)(=O)=O)c(O)c2ccccc21	0%	-1%	u	11%	x
c1ccc(-n2ncc3c(N4CCCCC4)ncnc32)cc1	0%[38.3 µM]	-18%	-18%	u	18µM*
Cc1cc(C)c2nc(Nc3nc(C)cc(=O)[nH]3)nc(C)c2c1	x	1%	x	-5%	2%
C[C@H]1COC(=O)[C@H](Cc2ccccc2)NC(=O)[C@@H](C)COC(=O)[C@H](Cc2ccccc2)NC1=O	x	x	x	4%[13.5 µM]	x
COCC(C)n1c(=O)sc2ccccc2c1=O (stereo not drawn)	2%	0%	u	-4%	x
CCOC(=O)c1c(-c2ccc(C)o2)csc1NC(=O)COC(=O)c1cccs1	13%	-4%	-8%	14µM*	22µM*
Clc1cccc(-n2ncc3c(NCCC4=CCCCC4)ncnc32)c1	x	x	-13%[46 µM]	x	x
CC(C)(C)c1ccc(Oc2ccc(NC(=O)C3CC=CCC3C(=O)O)cc2)cc1 (stereo not drawn)	-19%	5%	x	u	x
NC(=O)COC(=O)c1cc([N+](=O)[O-])ccc1NCCO	x	x	x	20µM*	x
CC1(C)CC(=O)C(N=Nc2ccc3ncsc3c2)=C(O)C1	-6%[38.3 µM]	-3%	12%	4.5µM*	-23%
CN(C)c1ccc(-c2nn3c(-c4ccc(Cl)cc4Cl)nnc3s2)cc1	13%[38.3 µM]	0%	u	0%	u
Cc1ccc(C)c(OCCOCCN2CC(C)OC(C)C2)c1C (stereo not drawn)	31%[38.3 µM]	-5%	9%	16µM*	-9%
CCN(CC)c1ccc(N=Cc2ccc(N(CC)CC)cc2O)cc1	33%[38.3 µM]	15%	u	1.8µM*	-7%
C=CCC(Nc1ccc(OC)cc1)(C(=O)OCC)c1ccccc1 (stereo not drawn)	3%	-1%	x	-1%	-2%
CCOc1ccc(NC(=O)CSc2nc3c([nH]c4ccccc43)c(=O)n2-c2cc(C)cc(C)c2)cc1	x	x	19%[46 µM]	x	x
N#C/C(=C\c1ccncc1)c1nc2ccccc2c(=O)[nH]1	4%	-1%	u	7.9µM*	x

Source: PubChem
